# Data reported in the supplement of paper PMC4022240.
# ± gives the standard deviation.
# T1: HaloTag-ATRX ADD domain (163-292)
# T1 chain: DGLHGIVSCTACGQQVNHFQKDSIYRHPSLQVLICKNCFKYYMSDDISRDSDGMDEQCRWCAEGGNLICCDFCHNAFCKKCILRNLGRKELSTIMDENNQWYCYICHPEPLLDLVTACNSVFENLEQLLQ
# Experiments:
# Test in all cases: peptide microarray binding signal (635 nm), min-max normalized on array (fraction of array maximum); higher = stronger binding
# Conditions in all cases: peptide region: H3 5-17
# [1] = biological target: T1, HaloTag-ATRX ADD domain (163-292)
# In short: (§1)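 For each library, binding signal was taken as the triplicate-spot mean intensity and then min-max scaled. Spots of histone 13-mer peptide–cellulose conjugates on nitrocellulose, printed in triplicate with a Cy3 tracer, were probed for 1 h at 4°C with either biotin-labelled HaloTag reader fusions (10 nM to 1 μM) and streptavidin-Alexa Fluor 647 or rabbit histone antibodies (1:10,000 to 1:2,000) and anti-rabbit Alexa 647. Readout at 635 nm came from an Axon GenePix 4000B.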
# [2] = biological target: HaloTag-ING2 PHD (mouse Ing2 200-280)
# In short: as §1
# [3] = biological target: anti-H3K4me3 antibody ab8580
# In short: as §1
# [4] = biological target: anti-H3K9me3 antibody ab8898
# In short: as §1
# [5] = peptide modifications: H3K9me2 H3T11ph, binder concentration: 1:2,000 dilution
# [6] = peptide modifications: H3K9me2 H3T11ph, binder concentration: 1:10,000 dilution
# [7] = peptide modifications: H3K9me2, binder concentration: 1:2,000 dilution
# [8] = peptide modifications: H3K9me2, binder concentration: 1:10,000 dilution
# [9] = peptide modifications: H3K9me2 H3S10ph, binder concentration: 1:2,000 dilution
# [10] = peptide modifications: H3K9me2 H3S10ph, binder concentration: 1:10,000 dilution
# [11] = peptide modifications: H3K14me3, binder concentration: 1:2,000 dilution
# [12] = peptide modifications: H3K14me3, binder concentration: 1:10,000 dilution
# [13] = peptide modifications: H3K9me3 H3T11ph, binder concentration: 1:2,000 dilution
# [14] = peptide modifications: H3K9me3 H3T11ph, binder concentration: 1:10,000 dilution
# [15] = peptide modifications: H3K14ac, binder concentration: 1:2,000 dilution
# [16] = peptide modifications: H3K14ac, binder concentration: 1:10,000 dilution
# [17] = peptide modifications: H3K9me1 H3T11ph, binder concentration: 1:2,000 dilution
# [18] = peptide modifications: H3K9me1 H3T11ph, binder concentration: 1:10,000 dilution
# [19] = peptide modifications: H3R8cit H3K9ac, binder concentration: 1:2,000 dilution
# [20] = peptide modifications: H3R8cit H3K9ac, binder concentration: 1:10,000 dilution
# [21] = peptide modifications: H3K9me2 H3K14me1, binder concentration: 1:2,000 dilution
# [22] = peptide modifications: H3K9me2 H3K14me1, binder concentration: 1:10,000 dilution
# [23] = peptide modifications: H3K14me1, binder concentration: 1:2,000 dilution
# [24] = peptide modifications: H3K14me1, binder concentration: 1:10,000 dilution
binder,measurement,setting,value
QTARKSTGGKAPR [H3 5-17 Q T A R Kme2 S Tph G G K A P R],peptide microarray binding signal,"[1]; peptide modifications: H3K9me2 H3T11ph, binder concentration: 50 nM",0.00201 ± 3.7e-05
same,peptide microarray binding signal,"[1]; peptide modifications: H3K9me2 H3T11ph, binder concentration: 500 nM",0.00319 ± 6.5e-05
same,peptide microarray binding signal,"[2]; peptide modifications: H3K9me2 H3T11ph, binder concentration: 10 nM",0.0031 ± 7.8e-05
same,peptide microarray binding signal,"[2]; peptide modifications: H3K9me2 H3T11ph, binder concentration: 100 nM",0.0022 ± 3.7e-05
same,peptide microarray binding signal,[3]; [5],0.000396 ± 7e-06
same,peptide microarray binding signal,[3]; [6],0.000799 ± 8.3e-06
same,peptide microarray binding signal,[4]; [5],0.0382 ± 0.01
same,peptide microarray binding signal,[4]; [6],0.0291 ± 0.0025
QTARKSTGGKAPR [H3 5-17 Q T A R Kme2 S T G G K A P R],peptide microarray binding signal,"[1]; peptide modifications: H3K9me2, binder concentration: 50 nM",0.0133 ± 0.0071
same,peptide microarray binding signal,"[1]; peptide modifications: H3K9me2, binder concentration: 500 nM",0.0011 ± 2.1e-05
same,peptide microarray binding signal,"[2]; peptide modifications: H3K9me2, binder concentration: 10 nM",0.00334 ± 9.6e-05
same,peptide microarray binding signal,"[2]; peptide modifications: H3K9me2, binder concentration: 100 nM",0.00248 ± 8.6e-05
same,peptide microarray binding signal,[3]; [7],0.00583 ± 0.0036
same,peptide microarray binding signal,[3]; [8],0.0112 ± 0.0032
same,peptide microarray binding signal,[4]; [7],0.00489 ± 0.0019
same,peptide microarray binding signal,[4]; [8],0.003 ± 0.00036
QTARKSTGGKAPR [H3 5-17 Q T A R Kme2 Sph T G G K A P R],peptide microarray binding signal,"[1]; peptide modifications: H3K9me2 H3S10ph, binder concentration: 50 nM",0.00806 ± 0.00056
same,peptide microarray binding signal,"[1]; peptide modifications: H3K9me2 H3S10ph, binder concentration: 500 nM",0.0147 ± 0.00082
same,peptide microarray binding signal,"[2]; peptide modifications: H3K9me2 H3S10ph, binder concentration: 10 nM",0.03 ± 0.0049
same,peptide microarray binding signal,"[2]; peptide modifications: H3K9me2 H3S10ph, binder concentration: 100 nM",0.0527 ± 0.017
same,peptide microarray binding signal,[3]; [9],0.0068 ± 0.00063
same,peptide microarray binding signal,[3]; [10],0.00639 ± 0.00076
same,peptide microarray binding signal,[4]; [9],0.193 ± 0.067
same,peptide microarray binding signal,[4]; [10],0.0868 ± 0.021
QTARKSTGGKAPR [H3 5-17 Q T A R K S T G G Kme3 A P R],peptide microarray binding signal,"[1]; peptide modifications: H3K14me3, binder concentration: 50 nM",0.00931 ± 0.00042
same,peptide microarray binding signal,"[1]; peptide modifications: H3K14me3, binder concentration: 500 nM",0.0186 ± 0.0016
same,peptide microarray binding signal,"[2]; peptide modifications: H3K14me3, binder concentration: 10 nM",0.0256 ± 0.00028
same,peptide microarray binding signal,"[2]; peptide modifications: H3K14me3, binder concentration: 100 nM",0.0377 ± 0.0028
same,peptide microarray binding signal,[3]; [11],0.0987 ± 0.029
same,peptide microarray binding signal,[3]; [12],0.0663 ± 0.0053
same,peptide microarray binding signal,[4]; [11],0.0574 ± 0.00077
same,peptide microarray binding signal,[4]; [12],0.0328 ± 0.0018
QTARKSTGGKAPR [H3 5-17 Q T A R Kme3 S Tph G G K A P R],peptide microarray binding signal,"[1]; peptide modifications: H3K9me3 H3T11ph, binder concentration: 50 nM",0.00737 ± 0.0032
same,peptide microarray binding signal,"[1]; peptide modifications: H3K9me3 H3T11ph, binder concentration: 500 nM",0.00981 ± 0.0012
same,peptide microarray binding signal,"[2]; peptide modifications: H3K9me3 H3T11ph, binder concentration: 10 nM",0.00352 ± 0.00053
same,peptide microarray binding signal,"[2]; peptide modifications: H3K9me3 H3T11ph, binder concentration: 100 nM",0.00539 ± 0.0012
same,peptide microarray binding signal,[3]; [13],0.00485 ± 0.00012
same,peptide microarray binding signal,[3]; [14],0.00747 ± 0.0029
same,peptide microarray binding signal,[4]; [13],0.215 ± 0.078
same,peptide microarray binding signal,[4]; [14],0.229 ± 0.095
QTARKSTGGKAPR [H3 5-17 Q T A R K S T G G Kac A P R],peptide microarray binding signal,"[1]; peptide modifications: H3K14ac, binder concentration: 50 nM",0.01348 ± 6.3e-05
same,peptide microarray binding signal,"[1]; peptide modifications: H3K14ac, binder concentration: 500 nM",0.0307 ± 0.0021
same,peptide microarray binding signal,"[2]; peptide modifications: H3K14ac, binder concentration: 10 nM",0.0491 ± 0.007
same,peptide microarray binding signal,"[2]; peptide modifications: H3K14ac, binder concentration: 100 nM",0.0789 ± 0.0089
same,peptide microarray binding signal,[3]; [15],0.0163 ± 0.0012
same,peptide microarray binding signal,[3]; [16],0.0226 ± 0.0018
same,peptide microarray binding signal,[4]; [15],0.0103 ± 0.00042
same,peptide microarray binding signal,[4]; [16],0.00657 ± 0.0006
QTARKSTGGKAPR [H3 5-17 Q T A R Kme S Tph G G K A P R],peptide microarray binding signal,"[1]; peptide modifications: H3K9me1 H3T11ph, binder concentration: 50 nM",0.00179 ± 4.4e-05
same,peptide microarray binding signal,"[1]; peptide modifications: H3K9me1 H3T11ph, binder concentration: 500 nM",0.003 ± 0.00011
same,peptide microarray binding signal,"[2]; peptide modifications: H3K9me1 H3T11ph, binder concentration: 10 nM",0.002208 ± 2.2e-05
same,peptide microarray binding signal,"[2]; peptide modifications: H3K9me1 H3T11ph, binder concentration: 100 nM",0.00524 ± 0.00071
same,peptide microarray binding signal,[3]; [17],0.000396 ± 4.2e-05
same,peptide microarray binding signal,[3]; [18],0.000285 ± 3.1e-06
same,peptide microarray binding signal,[4]; [17],0.00856 ± 0.0022
same,peptide microarray binding signal,[4]; [18],0.00208 ± 5.1e-05
QTARKSTGGKAPR [H3 5-17 Q T A Rcit Kac S T G G K A P R],peptide microarray binding signal,"[1]; peptide modifications: H3R8cit H3K9ac, binder concentration: 50 nM",0.0106 ± 0.00074
same,peptide microarray binding signal,"[1]; peptide modifications: H3R8cit H3K9ac, binder concentration: 500 nM",0.0249 ± 0.0053
same,peptide microarray binding signal,"[2]; peptide modifications: H3R8cit H3K9ac, binder concentration: 10 nM",0.0426 ± 0.0074
same,peptide microarray binding signal,"[2]; peptide modifications: H3R8cit H3K9ac, binder concentration: 100 nM",0.0673 ± 0.0053
same,peptide microarray binding signal,[3]; [19],0.0133 ± 0.0056
same,peptide microarray binding signal,[3]; [20],0.0146 ± 0.0065
same,peptide microarray binding signal,[4]; [19],0.0143 ± 0.0052
same,peptide microarray binding signal,[4]; [20],0.0112 ± 0.00045
QTARKSTGGKAPR [H3 5-17 Q T A R Kme2 S T G G Kme A P R],peptide microarray binding signal,"[1]; peptide modifications: H3K9me2 H3K14me1, binder concentration: 50 nM",0.00589 ± 7.1e-05
same,peptide microarray binding signal,"[1]; peptide modifications: H3K9me2 H3K14me1, binder concentration: 500 nM",0.015 ± 0.0013
same,peptide microarray binding signal,"[2]; peptide modifications: H3K9me2 H3K14me1, binder concentration: 10 nM",0.00812 ± 0.00048
same,peptide microarray binding signal,"[2]; peptide modifications: H3K9me2 H3K14me1, binder concentration: 100 nM",0.0359 ± 0.0037
same,peptide microarray binding signal,[3]; [21],0.00455 ± 0.00086
same,peptide microarray binding signal,[3]; [22],0.00365 ± 0.00015
same,peptide microarray binding signal,[4]; [21],0.217 ± 0.078
same,peptide microarray binding signal,[4]; [22],0.0891 ± 0.021
QTARKSTGGKAPR [H3 5-17 Q T A R K S T G G Kme A P R],peptide microarray binding signal,"[1]; peptide modifications: H3K14me1, binder concentration: 50 nM",0.0197 ± 0.00048
same,peptide microarray binding signal,"[1]; peptide modifications: H3K14me1, binder concentration: 500 nM",0.047 ± 0.0024
same,peptide microarray binding signal,"[2]; peptide modifications: H3K14me1, binder concentration: 10 nM",0.0957 ± 0.02
same,peptide microarray binding signal,"[2]; peptide modifications: H3K14me1, binder concentration: 100 nM",0.0987 ± 0.016
same,peptide microarray binding signal,[3]; [23],0.0306 ± 0.0089
same,peptide microarray binding signal,[3]; [24],0.0289 ± 0.0032
same,peptide microarray binding signal,[4]; [23],0.0125 ± 0.0013
same,peptide microarray binding signal,[4]; [24],0.0104 ± 0.0012
